High-throughput results (PubChem BioAssay)
Only some compounds are listed: those with a hit (about 1.8% of all), similar ones and a draw of the others.
Cardio protect – myocardial damage modulation in H9c2 cells; H9c2 cardiomyocytes, H2O2 injury protection, ATPLite, 2 h; protection from H2O2 cell death, % at 20 µM; AID 588492; 360,000 compounds, 0.63% hits;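 active means compounds giving at least 50% protection of heart cells from peroxide-induced death in the single-dose screen, raw or plate-pattern-corrected value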
HDAC3 inhib – blocks human histone deacetylase 3. AID 2718. inhibition, % at 8.3 µM. recombinant HDAC3, fluorogenic peptide/trypsin coupled, fluorescence. 320,000 compounds, 0.15% hits. O15379; in the data active means inhibition above about 26%, passing the limit was not always enough
Target sequence (O15379 whole entry, looked up): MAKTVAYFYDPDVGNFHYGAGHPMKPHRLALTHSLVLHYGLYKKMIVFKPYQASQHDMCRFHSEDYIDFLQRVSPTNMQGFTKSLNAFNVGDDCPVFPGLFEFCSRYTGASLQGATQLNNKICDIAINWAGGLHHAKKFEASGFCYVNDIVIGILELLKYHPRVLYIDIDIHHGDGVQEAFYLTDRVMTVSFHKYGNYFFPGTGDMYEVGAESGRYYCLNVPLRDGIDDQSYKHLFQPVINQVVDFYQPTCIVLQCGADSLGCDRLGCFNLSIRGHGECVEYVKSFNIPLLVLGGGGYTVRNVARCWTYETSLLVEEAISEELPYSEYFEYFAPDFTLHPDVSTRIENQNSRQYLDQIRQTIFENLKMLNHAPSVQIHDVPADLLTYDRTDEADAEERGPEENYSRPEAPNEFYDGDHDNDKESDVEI
GRK2 aptamer HTS – inhibitors of human GRK2 displacing RNA aptamer; inhibition of aptamer binding, % at 10 µM; 330,000 compounds, 0.59% hits; bead flow cytometry, FAM-aptamer displacement from GRK2;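 active means inhibition of aptamer binding above 40%, roughly 3 SD of noise, on plates passing a quality check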;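 further: median bead fluorescence of bound FAM aptamer so fluorescent compounds give negative values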
Neddylation inh – cullin neddylation inhibition | P61081+Q13564 | TR-FRET cullin neddylation, biochemical | inhibition, % at 25 µM | 360,000 compounds, 0.58% hits | AID 651699; in the data active means inhibition above about 36%
GRK2 CP1 – confirmation of human GRK2 inhibitors displacing RNA aptamer; shares compounds with GRK2 aptamer HTS; bead-bound GRK2, FAM-aptamer displacement, flow cytometry; aptamer displacement, % at 10 µM; 2,000 compounds, 4% hits;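 active means aptamer displacement above 40%, near three times the noise of non-fluorescent compounds, on plates passing quality checks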;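 further: negative values mostly reflect intrinsic compound fluorescence rather than true enhancement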
FAM quench CP1 – quenches fluorescent RNA aptamer, GRK2 hit artifact | shares compounds with GRK2 aptamer HTS | Carboxyfluorescein RNA aptamer on beads, flow cytometry quenching; hits give low values | fluorescence response (% of DMSO), % at 10 µM | 2,000 tested, under 10 active | AID 504580;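 active means compounds that quench the bead-bound fluorescent RNA probe, cutting fluorescence to under half of the solvent control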;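 further: counterscreen run without GRK2 so only probe quenching by compound is measured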
GRK2 CP2 – confirmation of human GRK2 inhibitors binding RNA aptamer site; shares compounds with GRK2 aptamer HTS; bead-bound GRK2, FAM-aptamer displacement, flow cytometry; inhibition of aptamer binding, % at 10 µM; 360 tested, under 10 active;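 active means inhibition of aptamer binding above 40%, about triple the noise seen with nonglowing compounds, on plates passing quality control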;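 further: negative values mostly come from compounds that fluoresce themselves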
FAM quench SP – aptamer fluorescence quenching in GRK2 counter-screen. shares compounds with GRK2 aptamer HTS. 360 tested, under 10 active. carboxyfluorescein RNA aptamer beads, flow cytometry quenching; hits give low values. fluorescence response vs DMSO, % at 10 µM. AID 588494;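 active means response vs DMSO under 50%, meaning signal dropped by over half, treated as fluorescence quencher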;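 further: labelled aptamer on streptavidin beads without GRK2 as a quench counter-screen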
Numbers stand for hits; 0 = inactive; - = no result shown.

SMILES | Cardio protect | HDAC3 inhib | GRK2 aptamer HTS | Neddylation inh | GRK2 CP1 | FAM quench CP1 | others
COc1cccc(NC(=O)Nc2cccc(C)n2)c1 | 0 | 0 | 58.0 | 0 | 0 | 0
COc1cc2[nH]c(C(=O)N3CC(C)OC(C)C3)cc2c(OC)c1OC (stereo unspecified) | 0 | 0 | 0 | 0 | - | -
CC1CCN(C(=O)Nc2cccc(NC(=O)N3CCC(C)CC3)c2)CC1 | 0 | 0 | 0 | 0 | - | -
CCCOc1ccc(OC(=O)Cc2ccc(OC)c(S(=O)(=O)N3CCOCC3)c2)cc1 | 0 | 0 | 100.0 | 0 | 0 | 0
O=c1[nH]c2ccccc2nc1/C=C/c1ccccc1 | 0 | 0 | 52 | 42 | 0 | 0
CCN1C(=O)c2cccc3c(S(=O)(=O)N4CCNCC4)ccc1c23 | 0 | 0 | 0 | - | - | -
c1ccc(CNc2c3ccccc3nc3ccccc23)cc1 | 0 | 0 | 0 | 0 | - | -
Cc1cccc(CN2[C@@H](CC(C)C)COCCS2(=O)=O)c1 | 0 | 0 | 0 | 0 | - | -
Cn1c(N)c(C(=O)COC(=O)CCCN2C(=O)c3ccccc3C2=O)c(=O)n(C)c1=O | 0 | 0 | 93.0 | 0 | 0 | 0
CC(=O)Nc1cccc(-n2nnc(SCC(=O)Nc3ccc(F)c(Cl)c3)n2)c1 | 0 | 0 | 86.0 | 0 | 0 | 0
Cc1cc(OCC(=O)Nn2cnnc2)ccc1Br | 0 | 0 | 71.0 | 0 | 0 | 0
Cc1cc(F)ccc1C(O)c1ncc(-c2cccc(OCc3ccccc3)c2)[nH]1 (stereo unspecified) | 0 | - | - | 0 | - | -
CCn1c(SCC(=O)N2CCN(c3ccccc3)CC2)nc2c([nH]c3ccccc32)c1=O | 0 | 0 | 0 | 0 | - | -
CCCc1cc(=O)[nH]c(SCC(=O)c2c(N)n(C3CC3)c(=O)[nH]c2=O)n1 | 0 | 0 | 0 | 0 | - | -
CCCCN(C)C(=O)CNC(=O)c1nn(-c2ccc(OC)cc2OC)c(=O)c2ccccc12 | 0 | 0 | 0 | 0 | 0 | 0
COc1cccc(-c2cc(NC=O)c3ncc(-c4cc(OC)c(OC)c(OC)c4)n3c2)c1 | 0 | - | - | 0 | - | -
CCOC(=O)C1(CCCc2ccccc2)CCN(CCCn2cccn2)CC1 | 0 | 0 | 93.0 | 0 | 0 | 0
COc1cccc(NC(=O)c2cccnn2)c1 | 0 | 0 | 41.0 | 0 | 0 | 0
Cc1ccc(C2=NN(C(=O)CCC(=O)O)C(c3cn(-c4ccccc4)nc3-c3ccc(C)cc3)C2)cc1 (stereo unspecified) | 0 | 0 | 0 | 0 | 0 | 0
O=C(O)c1ccc(CS(=O)(=O)c2cccc(C(F)(F)F)c2)o1 | 0 | 0 | 0 | 0 | - | - | GRK2 CP2=0;FAM quench SP=0
COc1ccc(N(C(=O)c2snc(C(N)=O)c2N)C(C(=O)NCc2ccccc2)c2ccc(O)cc2)cc1 (stereo unspecified) | 0 | - | - | 0 | - | -
COc1cc(C#Cc2ccc3cc(C(C)(C)O)oc(=O)c3c2)cc(OC)c1 | 0 | 0 | 0 | 0 | - | -
CCN(CC(=O)NCc1ccc(Cl)cc1)CC(=O)NC1(C#N)CCCC1 | 0 | 0 | 0 | 0 | - | -
CCc1ccc2nc(NC(=O)C3CSC4(C)CCC(=O)N34)sc2c1 (stereo unspecified) | 0 | 0 | 0 | 0 | - | -
Cc1ccc(-c2csc3ncn(CC#N)c(=O)c23)cc1C | 0 | 0 | 86.0 | 0 | 0 | 0
SMILES | Cardio protect | HDAC3 inhib | GRK2 aptamer HTS | Neddylation inh | GRK2 CP1 | FAM quench CP1 | others
CCCCNC(=O)CNC(=O)c1nn(-c2ccc(OC)cc2OC)c(=O)c2ccccc12 | 0 | 0 | 0 | 0 | 0 | 0
O=C(NCc1ccccc1Cl)c1cccc(NC2=NC3CS(=O)(=O)CC3S2)c1 (stereo unspecified) | 0 | 0 | 0 | 0 | 0 | 0
CCCCCCSC1=C(C#N)C(c2ccc(C)o2)CC(=O)N1 (stereo unspecified) | 0 | 0 | 0 | 0 | - | -
COc1ccccc1-c1nnc(SCC(=O)NC2CC2)n1C | 0 | 0 | 86.0 | 0 | 0 | 0
CC(Oc1ccc2ccc(=O)oc2c1)C(=O)NC(Cc1c[nH]c2ccc(O)cc12)C(=O)O (stereo unspecified) | 0 | 0 | 0 | 0 | - | -
O=C(Cc1ccccc1)NS(=O)(=O)c1ccc(N=NN2CCOCC2)cc1 | 0 | 0 | 0 | 0 | 0 | 0
CC(Nc1cccc(C(=O)NC2CC2)c1)c1nnc(-c2ccccc2)o1 (stereo unspecified) | 0 | 0 | 0 | 0 | 0 | 0
CN(C)CCNC(=O)c1c(CSc2ccccc2)noc1C(=O)NCc1ccccc1 | 0 | 0 | 0 | 0 | - | -
COc1ccc(-c2nc(CNS(=O)(=O)c3ccc(OC)c(OC)c3)cs2)cc1 | 0 | 0 | 84.0 | 0 | 0 | 0
Nc1ncnc2c1ncn2C1C=C(CO)C(O)C1O (stereo unspecified) | 0 | - | - | 0 | - | -
COc1ccc(CNC(=O)c2cccc(NC(=O)c3ccccc3)c2)cc1 | 0 | 0 | 0 | 0 | 0 | 0
O=C(OCC(=O)N1CCN(S(=O)(=O)c2ccccc2)CC1)C1CCC1 | 0 | 0 | 59.0 | 0 | - | - | GRK2 CP2=0;FAM quench SP=0
COC(=O)CNc1n[nH]c(=S)[nH]c1=O | 0 | 0 | 85.0 | 0 | 0 | 0
COc1ccc(C(=O)Nc2c(O)ccc3ccccc23)cc1 | 0 | 0 | 98.0 | 0 | 0 | 0
Fc1ccc(CSc2ccc(-c3ccc4c(c3)OCO4)nn2)cc1 | 0 | 0 | 49.0 | 0 | - | - | GRK2 CP2=0;FAM quench SP=0
COc1cc2nc(-c3cccs3)oc(=O)c2cc1OC | 0 | 0 | 74.0 | 0 | 0 | 0
N#C/C(=C\Nc1ccccc1SC(F)(F)F)c1nc(-c2ccc(Cl)cc2)cs1 | 0 | 0 | 0 | 0 | - | -
CN(C)c1ccc(/C=N/NC(=O)CCCO)cc1 | 0 | 0 | 0 | 0 | - | -
CCOc1ccc(S(=O)(=O)N2CCN(C(=O)C3CC3C)CC2)cc1 (stereo unspecified) | 0 | 0 | 0 | 0 | - | -
COc1ccc(/C=C/C(=O)NCc2cccnc2)cc1 | 0 | 0 | 0 | 0 | - | -
COc1ccc(-c2nnc(C(C)Nc3cccc(C(=O)NC4CC4)c3)o2)cc1 (stereo unspecified) | 0 | 0 | 0 | 0 | 0 | 0
COc1cc2oc3cc(C#Cc4ccc(N)cc4)ccc3c(=O)c2cc1OC | 71.6 | 0 | 70.0 | 0 | 0 | 0
COC(=O)c1cc(Cl)c(NC(=O)/C=C/c2ccc(Cl)cc2)cc1OC | 0 | 0 | 0 | - | - | -
N#Cc1ccc(COn2nnc3ccccc32)cc1 | 0 | 0 | 0 | 0 | - | -
CC1CC1C(=O)OCC(=O)NC(=O)NC12CC3CC(CC(C3)C1)C2 (stereo unspecified) | 0 | 0 | 0 | 0 | - | -
C#CCNC(=O)C(C)c1ncc(C(F)(F)F)cc1Cl (stereo unspecified) | 0 | 0 | 0 | 0 | - | -
CC(c1nc2ccccc2c(=O)[nH]1)N1CCN(C)CC1 (stereo unspecified) | 0 | 0 | 0 | 0 | - | - | GRK2 CP2=0;FAM quench SP=0
